# Measurements taken from the supplement of paper PMC10849652.
# Of roughly 7,900 targets only a part is listed; those with a hit were picked by preference. About 0.6% of all pairs of compound and target were hits. Unmarked numbers belong to inactive results.
# How the values were obtained:
# Experiment in all cases: log2 fold change, soluble protein after heating vs DMSO (PISA); higher = thermal stabilisation; K562 cells, 10 uM, 30 min; active = over 0.2 and 3.5 SD of the protein, either way, in both replicates (recomputed)
# bafetinib = compound: Cc1ccc(NC(=O)c2ccc(CN3CC[C@H](N(C)C)C3)c(C(F)(F)F)c2)cc1Nc1nccc(-c2cncnc2)n1 [bafetinib]
# In short: (§1)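 K562 cells at 2×10^6 cells/mL were treated for 30 min with 10 μM compound, and aliquots were heated for 3 min over 48°C-58°C before pooling. Extraction used PBS with 0.5% NP-40 at 4°C, and soluble protein was the supernatant after 21,000xg for 90 min, measured by TMTpro 16plex LC-MS/MS with channel sums equalised. Thermal stability values, relative to control samples and from duplicates, are log2 fold changes.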
# [1] = compound: Cc1cccc(CC(=O)N2CCc3c2ccc(-c2cn(C)c4ncnc(N)c24)c3F)n1
# In short: as §1
# nilotinib = compound: Cc1cn(-c2cc(NC(=O)c3ccc(C)c(Nc4nccc(-c5cccnc5)n4)c3)cc(C(F)(F)F)c2)cn1 [nilotinib]
# In short: as §1
# [2] = compound: Cc1nc(Nc2n[nH]c3c2CN(C(=O)N[C@H](CN(C)C)c2ccccc2)C3(C)C)c2sccc2n1
# In short: as §1
# dasatinib = compound: Cc1nc(Nc2ncc(C(=O)Nc3c(C)cccc3Cl)s2)cc(N2CCN(CCO)CC2)n1 [dasatinib]
# In short: as §1
# [3] = compound: Cc1ncc(-c2ccnc(Nc3ccc(S(C)(=O)=O)cc3)n2)n1C(C)C
# In short: as §1
# [4] = compound: Cn1cc(-c2ccc3c(c2)CCN3C(=O)Cc2cccc(C(F)(F)F)c2)c2c(N)ncnc21
# In short: as §1
# [5] = compound: Cn1cc(-c2ccc3nnc(C(F)(F)c4ccc5ncccc5c4)n3n2)cn1
# In short: as §1
# tipifarnib = compound: Cn1cncc1[C@@](N)(c1ccc(Cl)cc1)c1ccc2c(c1)c(-c1cccc(Cl)c1)cc(=O)n2C [tipifarnib]
# In short: as §1
# mubritinib = compound: FC(F)(F)c1ccc(/C=C/c2nc(COc3ccc(CCCCn4ccnn4)cc3)co2)cc1 [mubritinib]
# In short: as §1
# Sequence of UniProt O14893 (O14893 whole entry, looked up): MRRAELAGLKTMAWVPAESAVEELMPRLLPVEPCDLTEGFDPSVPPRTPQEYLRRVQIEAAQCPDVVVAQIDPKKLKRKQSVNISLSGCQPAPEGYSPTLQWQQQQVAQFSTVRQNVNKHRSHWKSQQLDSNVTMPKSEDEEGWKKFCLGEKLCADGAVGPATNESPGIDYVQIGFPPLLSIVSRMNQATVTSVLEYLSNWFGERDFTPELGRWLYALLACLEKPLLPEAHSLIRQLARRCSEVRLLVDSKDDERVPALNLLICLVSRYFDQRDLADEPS
# Sequence of UniProt P0CL80 (P0CL80 whole entry, looked up): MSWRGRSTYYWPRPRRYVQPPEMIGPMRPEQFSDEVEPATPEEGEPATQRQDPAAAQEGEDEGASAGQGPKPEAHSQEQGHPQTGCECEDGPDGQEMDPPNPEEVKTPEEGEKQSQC
# Sequence of UniProt Q5SSJ5 (Q5SSJ5 whole entry, looked up): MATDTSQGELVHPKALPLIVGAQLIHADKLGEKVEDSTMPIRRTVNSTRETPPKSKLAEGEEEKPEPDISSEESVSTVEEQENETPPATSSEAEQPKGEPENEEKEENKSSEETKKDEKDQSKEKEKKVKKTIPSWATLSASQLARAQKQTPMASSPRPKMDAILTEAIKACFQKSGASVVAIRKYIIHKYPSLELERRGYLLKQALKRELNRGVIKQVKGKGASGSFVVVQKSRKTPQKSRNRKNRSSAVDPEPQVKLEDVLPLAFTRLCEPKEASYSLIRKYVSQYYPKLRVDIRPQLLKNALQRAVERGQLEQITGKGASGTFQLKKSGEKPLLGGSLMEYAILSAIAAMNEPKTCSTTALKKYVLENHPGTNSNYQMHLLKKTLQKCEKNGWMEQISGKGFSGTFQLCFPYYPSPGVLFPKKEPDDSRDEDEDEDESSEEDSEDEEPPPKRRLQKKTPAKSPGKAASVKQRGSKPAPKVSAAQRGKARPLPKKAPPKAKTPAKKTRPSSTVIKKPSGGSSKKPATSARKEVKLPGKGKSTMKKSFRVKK
# Sequence of UniProt P78417 (P78417 whole entry, looked up): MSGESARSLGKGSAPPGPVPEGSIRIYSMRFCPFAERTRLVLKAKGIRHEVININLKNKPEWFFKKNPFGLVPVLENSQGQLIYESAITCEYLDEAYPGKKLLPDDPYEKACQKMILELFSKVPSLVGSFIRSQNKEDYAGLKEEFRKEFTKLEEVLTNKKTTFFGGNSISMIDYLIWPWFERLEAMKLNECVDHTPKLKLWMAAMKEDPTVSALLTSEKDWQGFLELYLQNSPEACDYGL
# Sequence of UniProt Q9UJ14 (Q9UJ14 whole entry, looked up): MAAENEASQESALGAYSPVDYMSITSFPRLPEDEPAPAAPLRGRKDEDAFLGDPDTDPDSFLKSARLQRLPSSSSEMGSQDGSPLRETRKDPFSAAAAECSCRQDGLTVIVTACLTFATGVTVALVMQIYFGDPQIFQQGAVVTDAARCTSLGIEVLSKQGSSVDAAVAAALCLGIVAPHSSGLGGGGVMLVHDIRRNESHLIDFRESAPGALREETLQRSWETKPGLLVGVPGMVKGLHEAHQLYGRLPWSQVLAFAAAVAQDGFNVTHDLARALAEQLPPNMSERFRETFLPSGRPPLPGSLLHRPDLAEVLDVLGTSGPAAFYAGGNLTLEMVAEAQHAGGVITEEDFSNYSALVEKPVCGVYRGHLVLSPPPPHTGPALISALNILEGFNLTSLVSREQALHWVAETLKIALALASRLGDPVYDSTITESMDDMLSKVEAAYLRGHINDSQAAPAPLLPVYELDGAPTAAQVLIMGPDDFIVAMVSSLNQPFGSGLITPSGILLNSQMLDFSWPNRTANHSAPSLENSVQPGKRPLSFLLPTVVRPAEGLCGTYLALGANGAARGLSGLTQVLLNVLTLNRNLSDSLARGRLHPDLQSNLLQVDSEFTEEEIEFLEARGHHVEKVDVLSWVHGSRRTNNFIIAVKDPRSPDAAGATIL
# Sequence of UniProt Q9UKN8 (Q9UKN8 whole entry, looked up): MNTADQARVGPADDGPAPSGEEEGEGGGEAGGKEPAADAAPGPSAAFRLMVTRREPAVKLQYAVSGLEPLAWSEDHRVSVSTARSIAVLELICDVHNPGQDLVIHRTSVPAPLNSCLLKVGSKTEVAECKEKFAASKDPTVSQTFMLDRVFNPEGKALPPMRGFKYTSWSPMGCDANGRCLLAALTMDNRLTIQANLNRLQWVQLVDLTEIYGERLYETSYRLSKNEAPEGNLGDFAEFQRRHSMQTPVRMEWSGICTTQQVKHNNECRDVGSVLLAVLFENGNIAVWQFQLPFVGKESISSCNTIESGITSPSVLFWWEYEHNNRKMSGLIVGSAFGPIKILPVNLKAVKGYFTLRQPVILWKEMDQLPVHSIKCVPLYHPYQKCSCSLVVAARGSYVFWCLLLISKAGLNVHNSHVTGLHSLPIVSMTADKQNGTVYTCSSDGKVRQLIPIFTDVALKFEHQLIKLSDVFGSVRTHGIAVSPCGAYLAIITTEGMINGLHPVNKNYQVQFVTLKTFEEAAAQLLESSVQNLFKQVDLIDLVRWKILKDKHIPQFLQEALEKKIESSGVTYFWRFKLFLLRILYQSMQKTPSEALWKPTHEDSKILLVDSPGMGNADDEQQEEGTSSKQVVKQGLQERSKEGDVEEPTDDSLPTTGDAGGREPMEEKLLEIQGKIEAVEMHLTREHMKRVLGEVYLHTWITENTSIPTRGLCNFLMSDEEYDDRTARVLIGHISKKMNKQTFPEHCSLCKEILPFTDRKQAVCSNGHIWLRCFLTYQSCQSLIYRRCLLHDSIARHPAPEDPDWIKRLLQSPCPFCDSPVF
# Sequence of UniProt Q10472 (Q10472 whole entry, looked up): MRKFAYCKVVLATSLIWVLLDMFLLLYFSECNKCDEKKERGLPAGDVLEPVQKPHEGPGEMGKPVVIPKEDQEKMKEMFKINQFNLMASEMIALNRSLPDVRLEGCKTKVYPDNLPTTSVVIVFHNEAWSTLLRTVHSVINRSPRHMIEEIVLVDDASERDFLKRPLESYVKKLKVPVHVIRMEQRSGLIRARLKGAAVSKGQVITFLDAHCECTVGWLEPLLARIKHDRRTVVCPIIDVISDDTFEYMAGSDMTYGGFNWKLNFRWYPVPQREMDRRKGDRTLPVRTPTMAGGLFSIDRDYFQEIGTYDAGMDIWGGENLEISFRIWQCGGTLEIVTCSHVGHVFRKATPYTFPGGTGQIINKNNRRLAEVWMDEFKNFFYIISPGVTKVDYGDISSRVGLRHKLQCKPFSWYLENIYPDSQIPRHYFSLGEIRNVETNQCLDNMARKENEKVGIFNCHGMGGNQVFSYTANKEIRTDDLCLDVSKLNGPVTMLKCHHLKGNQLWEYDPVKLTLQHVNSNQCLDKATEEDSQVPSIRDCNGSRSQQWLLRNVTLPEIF
# Sequence of UniProt O15347 (O15347 whole entry, looked up): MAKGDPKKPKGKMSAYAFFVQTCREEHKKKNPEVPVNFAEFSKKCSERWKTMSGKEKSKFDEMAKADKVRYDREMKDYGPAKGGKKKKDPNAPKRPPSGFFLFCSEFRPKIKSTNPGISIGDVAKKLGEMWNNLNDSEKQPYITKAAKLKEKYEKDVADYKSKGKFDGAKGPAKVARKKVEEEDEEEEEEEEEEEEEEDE
# Sequence of UniProt P04066 (P04066 whole entry, looked up): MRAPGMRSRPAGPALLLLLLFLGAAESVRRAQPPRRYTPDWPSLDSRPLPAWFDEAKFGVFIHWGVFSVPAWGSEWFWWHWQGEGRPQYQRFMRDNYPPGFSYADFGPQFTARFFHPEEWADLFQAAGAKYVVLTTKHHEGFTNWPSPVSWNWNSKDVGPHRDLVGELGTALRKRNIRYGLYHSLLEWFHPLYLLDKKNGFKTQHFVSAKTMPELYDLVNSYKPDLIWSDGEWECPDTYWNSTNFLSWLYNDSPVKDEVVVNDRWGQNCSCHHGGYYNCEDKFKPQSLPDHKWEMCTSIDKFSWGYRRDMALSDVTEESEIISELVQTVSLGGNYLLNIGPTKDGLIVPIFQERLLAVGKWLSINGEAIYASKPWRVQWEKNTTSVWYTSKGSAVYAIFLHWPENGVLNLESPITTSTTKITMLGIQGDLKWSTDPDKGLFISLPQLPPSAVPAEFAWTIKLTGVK
# Sequence of UniProt P08754 (P08754 whole entry, looked up): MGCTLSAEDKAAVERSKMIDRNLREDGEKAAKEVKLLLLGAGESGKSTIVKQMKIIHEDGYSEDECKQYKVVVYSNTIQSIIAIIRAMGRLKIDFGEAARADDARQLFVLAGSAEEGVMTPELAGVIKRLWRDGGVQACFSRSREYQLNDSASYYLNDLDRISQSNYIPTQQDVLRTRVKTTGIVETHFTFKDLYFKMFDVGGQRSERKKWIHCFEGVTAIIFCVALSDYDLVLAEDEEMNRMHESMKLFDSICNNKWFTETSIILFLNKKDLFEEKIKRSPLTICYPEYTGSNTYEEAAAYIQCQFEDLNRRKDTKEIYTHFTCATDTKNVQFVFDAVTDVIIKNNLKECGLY
# Sequence of UniProt Q7Z4V5 (Q7Z4V5 whole entry, looked up): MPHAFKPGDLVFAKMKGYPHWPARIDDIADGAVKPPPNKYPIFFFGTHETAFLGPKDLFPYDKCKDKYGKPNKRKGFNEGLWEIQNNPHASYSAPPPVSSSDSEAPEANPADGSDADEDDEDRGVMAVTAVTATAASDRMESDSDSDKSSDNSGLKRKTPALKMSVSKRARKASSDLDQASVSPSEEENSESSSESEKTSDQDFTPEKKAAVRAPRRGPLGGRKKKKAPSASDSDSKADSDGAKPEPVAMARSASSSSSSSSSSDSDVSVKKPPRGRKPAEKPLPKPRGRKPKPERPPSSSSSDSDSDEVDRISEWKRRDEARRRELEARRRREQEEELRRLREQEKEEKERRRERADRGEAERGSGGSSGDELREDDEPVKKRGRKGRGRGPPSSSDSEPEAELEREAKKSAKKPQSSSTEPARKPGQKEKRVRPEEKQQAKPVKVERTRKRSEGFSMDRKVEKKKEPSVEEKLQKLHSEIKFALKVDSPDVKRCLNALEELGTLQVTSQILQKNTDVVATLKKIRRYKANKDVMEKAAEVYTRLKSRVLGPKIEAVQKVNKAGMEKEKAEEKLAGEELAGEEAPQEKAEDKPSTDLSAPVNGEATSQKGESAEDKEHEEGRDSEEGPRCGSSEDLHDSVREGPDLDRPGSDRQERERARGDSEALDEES
Target,log2 fold change (bafetinib),log2 fold change [1],log2 fold change (nilotinib),log2 fold change [2],log2 fold change (dasatinib),log2 fold change [3],log2 fold change [4],log2 fold change [5],log2 fold change (tipifarnib),log2 fold change (mubritinib)
HP1BP3 (UniProt Q5SSJ5),0.017,-0.082,0.055,-0.008,0.009,0.125,-0.045,-0.087,0.028,0.026
FUCA1 (UniProt P04066),-1.16 (active),-0.001,-0.011,-0.01,-0.009,-0.014,-0.054,0.011,-0.001,-0.008
GCDH (UniProt Q92947),-0.047,0.007,0.002,0.017,-0.059,-0.001,0.08,-0.129,-0.007,-0.028
GALK1 isoform 2 (UniProt P51570),0.061,0.062,-0.018,-0.001,-0.043,-0.015,0.055,-0.084,-0.136,0.01
HDGFL2 (UniProt Q7Z4V5),-0.017,-0.013,-0.007,-0.061,0.035,-0.029,-0.018,-0.048,0.032,0.098
HMGB3 (UniProt O15347),-0.057,-0.009,0.051,-0.013,0.066,0.03,0.014,-0.084,-0.024,0.01
GDI1 (UniProt P31150),0.002,0.024,0.001,0.017,-0.053,-0.024,0.035,0.01,-0.06,0.062
GAGE12F (UniProt P0CL80),-0.092,-0.284 (active),0.052,-0.085,0.009,-0.015,-0.004,-0.035,0.053,0.085
IFRD2 isoform 2 (UniProt Q12894),-0.083,-0.019,0.153,0.047,0.028,0.236,0.07,-0.176,0.08,0.073
GALNT1 (UniProt Q10472),-0.053,-0.065,-0.059,0.014,0.014,0.142,0.1,-0.093,0.019,0.029
GAPVD1 isoform 6 (UniProt Q14C86),0.023,0.072,-0.09,-0.092,-0.15,-0.017,-0.043,-0.016,-0.135,0.028
HDAC6 (UniProt Q9UBN7),-0.18,-0.086,0.126,-0.026,-0.107,-0.084,0.055,-0.005,-0.009,0.086
GEMIN2 (UniProt O14893),-0.154,-0.124,-0.045,0,0.049,-0.027,-0.039,-0.095,0.08,-0.048
HDAC7 isoform 5 (UniProt Q8WUI4),-0.023,0.033,0.024,-0.378 (active),-0.134,-0.161,0.026,-0.021,0.093,-0.006
HNRNPC isoform 2 (UniProt P07910),0.159,-0.228,0.054,-0.099,0.425,-0.286,-0.431,-0.173,0.596,-0.268
HIST2H3A (UniProt Q71DI3),0.198,-0.183,-0.054,-0.068,0.215,-0.032,-0.258,-0.054,0.031,-0.037
GID4 (UniProt Q8IVV7),-0.059,-0.058,-0.051,0.003,-0.086,0.038,-0.042,-0.032,0.116,-0.029
GNAI3 (UniProt P08754),0.066,0.033,0.185,0.008,0.086,-0.004,-0.017,0.018,-0.008,-0.032
GSTO1 (UniProt P78417),0.021,0.148,-0.009,-0.021,-0.007,-0.009,0.019,-0.004,-0.014,0.018
GTF3A (UniProt Q92664),-0.113,-0.026,0.042,-0.219,-0.137,-0.031,0.023,–,-0.12,0.06
GYG1 (UniProt P46976),0.237,0.035,0.635 (active),-0.012,0.052,-0.297,-0.06,-0.11,-0.009,-0.104
GTF3C5 isoform 3 (UniProt Q9Y5Q8),0.028,-0.013,-0.04,-0.167,-0.269,-0.137,0.027,-0.063,0.01,0.065
HTATIP2 isoform 3 (UniProt Q9BUP3),-0.143,-0.016,0.116,-0.056,-0.046,-0.002,0.031,0.067,0.106,-0.063
HNRNPK isoform 2 (UniProt P61978),-0.03,0.007,-0.084,-0.206,-0.072,-0.136,0.031,0.017,0.007,-0.024
GTF3C4 (UniProt Q9UKN8),-0.065,0.019,-0.034,-0.069,-0.024,0.036,-0.017,-0.007,0.014,0.01
HHEX (UniProt Q03014),-0.039,-0.024,-0.033,-0.056,0.04,0.008,0.373,0.044,-0.012,0.066
GGT7 (UniProt Q9UJ14),-0.081,-0.038,0.026,0.015,-0.02,-0.03,0.063,0.018,0.001,0.021
